This is a sample that favours compounds with a hit; in the whole collection about 7.6% have one here.
Cav32 inh: human Cav3.2 channel inhibition, primary screen; Cav3.2-expressing cells, Fluo-4 calcium fluorescence FDSS; active compounds read low; 4% of 100,000 active; O95180; B-score at 10 µM;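 active means single-dose well whose peak fluorescence ratio is a statistical outlier from its plate by either plate-standardised score or position-corrected B-score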
PLAP act: human PLAP activation. purified PLAP enzyme, luminescent substrate read-out; active compounds read high. activation fold at 20 µM. 1.2% of 96,000 active. AID 696; in the data active means activation fold above about 2
M1 ag: activates the M1 muscarinic receptor. CHO-M1 cells, Fluo-4 calcium fluorescence, agonist mode; active compounds read high. B-score at 10 µM. 3% of 64,000 active;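 active means fluorescence rise, raw or as B-score row- and column-corrected plate score, outside the 99.7% band of its plate's samples, either direction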
M1 antag: M1 muscarinic receptor (rat) antagonism | B-score at 10 µM | 3.4% of 64,000 active | CHO-M1 cells, Fluo-4 calcium, ACh EC80 antagonist mode; active compounds read low | P08482 | AID 628;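 active means calcium fluorescence response, raw or row-and-column corrected B-score, differing from the plate sample mean either way at a set confidence level, mostly lower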
Target sequence (P08482 whole entry, looked up): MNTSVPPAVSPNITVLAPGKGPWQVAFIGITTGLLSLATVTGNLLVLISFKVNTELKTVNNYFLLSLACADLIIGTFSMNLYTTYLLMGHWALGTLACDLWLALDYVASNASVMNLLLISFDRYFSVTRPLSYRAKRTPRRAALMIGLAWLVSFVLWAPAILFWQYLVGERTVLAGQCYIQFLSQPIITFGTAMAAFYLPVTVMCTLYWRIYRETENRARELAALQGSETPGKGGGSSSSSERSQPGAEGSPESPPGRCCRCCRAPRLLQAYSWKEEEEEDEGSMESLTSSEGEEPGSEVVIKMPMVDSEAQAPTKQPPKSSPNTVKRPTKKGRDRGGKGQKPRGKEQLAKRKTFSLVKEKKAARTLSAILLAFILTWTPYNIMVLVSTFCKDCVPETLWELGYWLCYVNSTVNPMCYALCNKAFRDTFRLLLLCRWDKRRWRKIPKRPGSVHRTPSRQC
An asterisk follows results filed as active; . = no result given.

SMILES | Cav32 inh | PLAP act | M1 ag | M1 antag
COc1ccc(CNC(=O)C(c2ccc(C)o2)N(Cc2cccs2)C(=O)Cc2cccs2)cc1 (stereo not drawn) | -7.62* | . | . | .
CC(=O)Oc1ccc(NC(=O)CSc2ccccc2)cc1 | 0.559 | 1 | 0.143 | -1.06
CCOC(=O)c1c(C)oc2c1c(C(c1cccnc1)N1CCN(C)CC1)c(O)c1ccccc12 (stereo not drawn) | . | 1.5 | 3.37* | -0.00266
O=S(=O)(NCCSc1ccc(Cl)cc1)c1ccc2c(c1)OCCO2 | -8.69* | 1 | 0.597 | 0.501
CN1C(C(=O)NCc2cccc(C(F)(F)F)c2)CC2Cn3c(nc4cc(Cl)c(Cl)cc43)C21 (stereo not drawn) | -0.437 | . | . | .
O=C(Nc1ccccc1)N(CCc1ccncc1)C1CCCCC1 | -0.261 | . | 0.0208 | -1.33
CCCOc1cc(C)c(Cl)cc1S(=O)(=O)N(CC)CC | -3.84* | . | . | .
COc1c(C(CC(C)C)OC(C)=O)ccc2c1C(=O)OCc1cc(C)cc(O)c1O2 (stereo not drawn) | -3.77* | . | . | .
c1ccc(CC2CCN(C(c3cccs3)c3nnnn3C3CCCC3)CC2)cc1 (stereo not drawn) | -3.44* | 1.2 | 0.468 | 0.6
CC1CN(C(=O)N2c3ccccc3Sc3ccccc32)C(C)CC1=O (stereo not drawn) | -4.58* | 1.6 | -0.472 | -0.946
CN(c1cccc(NC(=O)COc2ccc(Cl)cc2Cl)c1)S(C)(=O)=O | -1.27 | . | . | .
COc1cccc(/C=N/NC(=O)c2ccc(OCc3cccc(Br)c3)cc2)c1 | -5.97* | 1.2 | . | .
O=C(c1ccc(S(=O)(=O)N2CCCC2)cc1)N1CCN(Cc2ccc3c(c2)OCO3)CC1 | 3.86* | 1.5 | -0.139 | 0.154
COc1cc(OC)cc(C(=O)N2c3ccc(F)cc3CCC2C)c1 (stereo not drawn) | -4.56* | 1.1 | 0.73 | -0.0584
COCCn1c(-c2ccc(OC)cc2)cnc1SCC(=O)Nc1cccc2ccccc12 | -8.09* | 1.3 | . | .
COc1cccc(CSc2nnc(-c3ccco3)n2C)c1 | 0.1 | 1.1 | -0.0177 | -0.106
O=c1c2ccccc2nc(SCc2ccccc2)n1Cc1ccco1 | -5.81* | 0.9 | 1.68 | -0.563
Cc1cc(C)c(S(=O)(=O)N2CCC(C(=O)NCc3ccc(Cl)cc3Cl)CC2)c(C)c1 | -4.74* | 2.4* | . | .
Cc1onc(-c2ccccc2Cl)c1C(=O)OCC(=O)Nc1ccc2c(c1)OCO2 | -6.31* | 1.2 | -0.123 | 0.00627
O=C(CCC(=O)N1CCN(S(=O)(=O)c2ccc(Cl)cc2)CC1)NC1CCCc2ccccc21 (stereo not drawn) | -5.22* | 1.2 | . | .
CC(NC(=O)C12CC3CC(CC(C3)C1)C2)c1ccc2c(c1)OCCO2 (stereo not drawn) | 3.5* | 0.9 | . | .
COc1ccc(-c2nc(CS(=O)CC(=O)NCc3ccc4c(c3)OCO4)c(C)o2)cc1 (stereo not drawn) | -1.27 | 1.7 | -0.0563 | -0.538
CCCc1nc(SCC(=O)c2ccccc2)c2c(=O)n(C)c(=O)n(C)c2n1 | 0.209 | 1.4 | . | .
COc1ccc(C(=O)Oc2ccc3oc(=O)sc3c2)cc1 | 0.24 | 0.8 | . | .
COC(=O)c1nc2n(n1)C(c1cc(OC)ccc1OC)C(C(=O)OC1CCCCC1)=C(C)N2 (stereo not drawn) | -4.83* | 1.1 | 1.66 | -1.18
SMILES | Cav32 inh | PLAP act | M1 ag | M1 antag
C#CCN1C(=O)C(O)(CC(=O)c2ccc3c(c2)OCCO3)c2ccccc21 (stereo not drawn) | -3.8* | 1 | -0.453 | 0.29
CCCC(c1nnnn1Cc1ccc(OC)cc1)N1CCN(c2ccccc2OC)CC1 (stereo not drawn) | -5.14* | 1.4 | 1.82 | -0.782
COc1ccc(-c2nnc(SCC(=O)Oc3ccc(C)cc3)o2)cc1 | 0.242 | . | . | .
CCn1c(C(=O)NC(C)c2ccc3c(c2)OCCO3)cc2sccc21 (stereo not drawn) | -5.12* | 0.8 | -1.45 | 0.25
CC1(C)Cc2c(sc3nc(-c4cccs4)n(N)c(=O)c23)CO1 | -1.68 | 0.8 | 4.99* | -1.82*
Fc1ccc(C(c2nnnn2Cc2cccs2)N2CCN(c3ccccc3)CC2)cc1 (stereo not drawn) | -5.82* | . | . | .
COC(=O)C1=C(C(=O)OC)[C@@H]2Nc3ccccc3[C@@]23C[C@@H](C(=O)OC)N(C(=O)c2cccs2)C3=N1 | -0.155 | . | . | .
CSc1ccc(Cl)c(C(=O)Nc2ccc(OCC(N)=O)cc2)c1 | 0.688 | 0.9 | . | .
Cc1ccc(OCCn2c(CCCO)nc3ccccc32)cc1 | -3.43 | 1.3 | 0.606 | -0.643
O=[N+]([O-])c1ccc2nc(/C=C/c3ccc(Cl)cc3)[nH]c2c1 | -2.37 | 1 | . | .
COc1ccc(C(CNC(=O)C2CC(=O)N(Cc3ccc(C)cc3)C2)N(C)C)cc1 (stereo not drawn) | 1.34 | 1.5 | -0.227 | 0.538
c1cnc2ccc(C(c3nnnn3C3CCCCC3)N3CCCCC3)cc2c1 (stereo not drawn) | -4.68* | . | . | .
Nc1ncnc2nc(SCC(=O)N3CCN(c4ccccc4)CC3)[nH]c12 | 0.0736 | 1.9 | 0.133 | -0.853
Cc1ccc(-c2nc(NC(=O)CSc3nnc4scc(-c5ccccc5)n34)ns2)cc1 | -0.705 | . | 1.29 | 0.269
CCn1c(NC(=O)c2cccs2)c(-c2cccs2)c(=O)c2ccccc21 | 0.0288 | 1.3 | 0.443 | -1.63
C=CCc1c(C)c(C#N)c2nc3ccccc3n2c1N1CCN(C)CC1 | . | . | -0.0416 | 1.08
C=CCN1C(=O)C(Cc2ccc(OCC)cc2)S/C1=N\N=C\c1cccs1 (stereo not drawn) | -2.61 | 1 | . | .
Cc1sc(CO)c(Sc2ccccc2)c1C(=O)O | . | 1.1 | 0.779 | -0.233
COc1ccc(OC)c(C2=Nn3c(nnc3-c3cccc(OC(C)C)c3)SC2)c1 | -0.54 | 1 | -0.352 | 0.0611
CCC1(CC)C(=O)N(C)C(=O)NC1=Nc1ccc(OC)cc1 | 1.22 | 1.2 | . | .
O=C(NCc1ccccc1)C1(C(F)(F)F)C/C(=C\CCO)CCCO1 (stereo not drawn) | 0.376 | . | . | .
Cn1c(NC(=O)C2CCCO2)cc(=O)n(C)c1=O (stereo not drawn) | 0.394 | 1 | -0.112 | -0.0545
C=CCc1cc(/C=N/NC(=O)CSc2nnc(CCCc3ccc(OC)cc3)o2)cc(OC)c1O | -0.403 | 0.9 | . | .
c1ccc2[nH]c(CSc3nc4ccccc4s3)nc2c1 | -6.43* | 1.1 | . | .
COc1ccc(C2=NO[C@@H]3C(=O)N(c4cccc(C)c4C)C(=O)[C@H]23)cc1OC | -0.313 | 0.8 | 0.239 | 0.907*
SMILES | Cav32 inh | PLAP act | M1 ag | M1 antag
O=C(CSc1nnc2c(Cl)cc(C(F)(F)F)cn12)Nc1ccc2c(c1)OCO2 | 0.0479 | 0.9 | -0.484 | -1.24
CSc1cccc(NC(=O)/C=C/c2ccccc2)c1 | -6.34* | 0.5 | . | .
CC(C)(C)OC(=O)N1CCN(c2ccc(CNC(=O)c3ccc(Cl)cc3)cc2)CC1 | -1.81 | 1.2 | . | .
Cc1ccc(CSc2nc3ccccc3c(=O)n2Cc2ccco2)cc1 | -4.56* | . | . | .
Cc1cccc(NC(=O)CSc2ncnc3nc[nH]c23)c1 | -0.354 | 1.5 | . | .
COc1ccc2c(c1)C=C(C(=O)NCc1ccc(Cl)cc1)CO2 | -6.68* | 0.6 | . | .
CCN(CC)C(=O)c1c2c(nc3ccccc13)-c1ccccc1CC2 | -4.89* | 1.2 | . | .
COc1ccc(OC)c(NC(=O)Cc2coc3ccc4ccccc4c23)c1 | -2 | 1.7 | . | .
COc1ccc(NC(=O)CCCN2C(=O)C3C4C=CC(C4)C3C2=O)c(OC)c1 (stereo not drawn) | -2.86 | . | -0.153 | -0.16

Compound activity: PubChem, several laboratories
